# Source: PubChem BioAssay AID1159580 (chemical genetic matrix, 2015)
# Where “and” joins values, the source holds several entries; their conditions need not be identical. Identical values can stand only once. Out of some 5,500 compounds screened, about 2,000 (36%) were called active. Not shown: some 18% with an inconclusive outcome. The list shows a part of the results. Values without a mark were called inactive. No stated cut-off is given here; in the data, active means normalized growth mostly below about 0.91 (no sharp cut-off); inconclusive means no clear call, values can overlap the other calls; inactive means mostly above about 0.92.
# Assay: chemical genetic growth profiling, strain panel (AID 1159580);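 further: tested at 20 µM; growth read once vehicle control cultures reached saturation at 30 °C; 1 = growth at the plate median or of vehicle wells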
# Conditions: S. cerevisiae deletion strains, growth OD
compound,measurement,setting,value
COc1cc2c(cc1OC)[C@@H]1C(=O)c3ccc4c(c3O[C@@H]1CO2)C=CC(C)(C)O4,normalized growth,"locus YAL013W, strain DEP1, stronger effect = lower value",0.993
same,normalized growth,"locus YAL021C, strain ccr4, stronger effect = lower value",1.05
same,normalized growth,"locus YAL026C, strain drs2, stronger effect = lower value",1.02
same,normalized growth,"locus YAL030W, strain snc1, stronger effect = lower value",1.02
same,normalized growth,"locus YBL061C, strain skt5, stronger effect = lower value",1.01
same,normalized growth,"locus YBR009C, strain hhf1, stronger effect = lower value",0.938
same,normalized growth,"locus YBR021W, strain FUR4, stronger effect = lower value",0.972
same,normalized growth,"locus YBR023C, strain chs3, stronger effect = lower value",1.01
same,normalized growth,"locus YBR171W, strain sec66, stronger effect = lower value",0.993
same,normalized growth,"locus YBR229C, strain ROT2, stronger effect = lower value",0.99
same,normalized growth,"locus YBR231C, strain swc5, stronger effect = lower value",0.99
same,normalized growth,"locus YBR279W, strain paf1, stronger effect = lower value",1.01
same,normalized growth,"locus YCL011C, strain gbp2, stronger effect = lower value",0.98
same,normalized growth,"locus YCL016C, strain dcc1, stronger effect = lower value",1
same,normalized growth,"locus YCL029C, strain bik1, stronger effect = lower value",0.971
same,normalized growth,"locus YCL069W, strain vba3, stronger effect = lower value",1
same,normalized growth,"locus YCR088W, strain abp1, stronger effect = lower value",1.01
same,normalized growth,"locus YDL005C, strain med2, stronger effect = lower value",1.03
same,normalized growth,"locus YDL035C, strain GPR1, stronger effect = lower value",0.976
same,normalized growth,"locus YDL040C, strain nat1, stronger effect = lower value",1
same,normalized growth,"locus YDL074C, strain BRE1, stronger effect = lower value",0.994
same,normalized growth,"locus YDL101C, strain DUN1, stronger effect = lower value",0.976
same,normalized growth,"locus YDL134C, strain PPH21, stronger effect = lower value",0.99
same,normalized growth,"locus YDL185W, strain tfp1, stronger effect = lower value",0.97
same,normalized growth,"locus YDL192W, strain arf1, stronger effect = lower value",0.964
same,normalized growth,"locus YDR001C, strain nth1, stronger effect = lower value",1.01
same,normalized growth,"locus YDR069C, strain doa4, stronger effect = lower value",1
same,normalized growth,"locus YDR101C, strain arx1, stronger effect = lower value",0.988
same,normalized growth,"locus YDR137W, strain rgp1, stronger effect = lower value",0.88
same,normalized growth,"locus YDR150W, strain NUM1, stronger effect = lower value",0.987
same,normalized growth,"locus YDR159W, strain sac3, stronger effect = lower value",0.898
same,normalized growth,"locus YDR162C, strain NBP2, stronger effect = lower value",1.01
same,normalized growth,"locus YDR195W, strain ref2",1.1
same,normalized growth,"locus YDR297W, strain sur2, stronger effect = lower value",0.993
same,normalized growth,"locus YDR318W, strain mcm21, stronger effect = lower value",0.966
same,normalized growth,"locus YDR334W, strain swr1, stronger effect = lower value",1.02
same,normalized growth,"locus YDR335W, strain msn5, stronger effect = lower value",1.02
same,normalized growth,"locus YDR388W, stronger effect = lower value",0.974
same,normalized growth,"locus YDR392W, strain spt3, stronger effect = lower value",0.607 (active)
same,normalized growth,"locus YDR502C, strain sam2, stronger effect = lower value",0.981
same,normalized growth,"locus YEL003W, strain gim4, stronger effect = lower value",1.01
same,normalized growth,"locus YEL037C, strain rad23, stronger effect = lower value",1.03
same,normalized growth,"locus YEL061C, strain CIN8 (second series), stronger effect = lower value",1.02
same,normalized growth,"locus YEL061C, strain CIN8, stronger effect = lower value",0.995
same,normalized growth,"locus YER015W, strain faa2, stronger effect = lower value",1.01
same,normalized growth,"locus YER016W, strain bim1, stronger effect = lower value",1.01
same,normalized growth,"locus YER110C, stronger effect = lower value",0.962
same,normalized growth,"locus YER111C, strain swi4, stronger effect = lower value",1.04
same,normalized growth,"locus YER155C, strain BEM2 (second series), stronger effect = lower value",0.991
same,normalized growth,"locus YER155C, strain BEM2, stronger effect = lower value",0.988
same,normalized growth,"locus YER167W, strain BCK2, stronger effect = lower value",0.955
same,normalized growth,"locus YFR010W, strain ubp6, stronger effect = lower value",1.01
same,normalized growth,"locus YGL078C, strain dbp3, stronger effect = lower value",0.973
same,normalized growth,"locus YGL086W, strain mad1, stronger effect = lower value",0.958
same,normalized growth,"locus YGL167C, strain pmr1, stronger effect = lower value",1
same,normalized growth,"locus YGL173C, strain kem1, stronger effect = lower value",0.978
same,normalized growth,"locus YGL227W, strain vid30, stronger effect = lower value",1
same,normalized growth,"locus YGL240W, strain doc1, stronger effect = lower value",0.98
same,normalized growth,"locus YGL248W, strain PDE1, stronger effect = lower value",0.986
same,normalized growth,"locus YGL253W, strain hxk2, stronger effect = lower value",0.996
same,normalized growth,"locus YGR078C, strain PAC10, stronger effect = lower value",1.01
same,normalized growth,"locus YGR135W, strain pre9, stronger effect = lower value",0.987
same,normalized growth,"locus YGR229C, strain SMI1, stronger effect = lower value",0.983
same,normalized growth,"locus YGR252W, strain gcn5, stronger effect = lower value",0.891
same,normalized growth,"locus YHR013C, strain ard1, stronger effect = lower value",0.993
same,normalized growth,"locus YHR027C, strain rpn1, stronger effect = lower value",1
same,normalized growth,"locus YHR030C, strain SLT2, stronger effect = lower value",0.986 and 0.96
same,normalized growth,"locus YHR079C, strain IRE1 (second series), stronger effect = lower value",0.987
same,normalized growth,"locus YHR079C, strain IRE1, stronger effect = lower value",0.954
same,normalized growth,"locus YHR094C, strain hxt1, stronger effect = lower value",0.978
same,normalized growth,"locus YHR129C, strain ARP1, stronger effect = lower value",0.989
same,normalized growth,"locus YHR142W, strain chs7, stronger effect = lower value",0.996
same,normalized growth,"locus YHR200W, strain rpn10, stronger effect = lower value",0.965
same,normalized growth,"locus YIL066C, strain RNR3, stronger effect = lower value",0.964
same,normalized growth,"locus YIL073C, strain SPO22, stronger effect = lower value",0.937
same,normalized growth,"locus YIL125W, strain kgd1, stronger effect = lower value",0.979
same,normalized growth,"locus YIR030C, strain dcg1, stronger effect = lower value",0.979
same,normalized growth,"locus YJL092W, strain hpr5, stronger effect = lower value",1
same,normalized growth,"locus YJL095W, strain BCK1 (second series), stronger effect = lower value",0.988
same,normalized growth,"locus YJL095W, strain BCK1, stronger effect = lower value",0.998 and 0.956
same,normalized growth,"locus YJL115W, strain asf1, stronger effect = lower value",1.01
same,normalized growth,"locus YJL129C, strain trk1, stronger effect = lower value",0.985
same,normalized growth,"locus YJL134W, strain LCB3, stronger effect = lower value",0.975
same,normalized growth,"locus YJL154C, strain vps35, stronger effect = lower value",1.01
same,normalized growth,"locus YJL164C, strain tpk1, stronger effect = lower value",1
same,normalized growth,"locus YJL166W, strain qcr8, stronger effect = lower value",0.959
same,normalized growth,"locus YJL168C, strain set2, stronger effect = lower value",0.972
same,normalized growth,"locus YJL187C, strain SWE1 (second series), stronger effect = lower value",0.993
same,normalized growth,"locus YJR043C, strain POL32, stronger effect = lower value",0.987
same,normalized growth,"locus YJR066W, strain TOR1, stronger effect = lower value",0.915
same,normalized growth,"locus YJR075W, strain HOC1, stronger effect = lower value",0.973
